Compounds without any hit were thinned out: in the full panel of roughly 83,000, 20% have a hit.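 96-well plates, one dose, 48 hours. Percent growth reported; active if below 10.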 The source made the active and inactive calls.

The subject of the test is T-47D breast. The test is described as follows: NCI-60 one-dose screen, 48 h (100 = growth as untreated, 0 = no growth, -100 = all killed). To be noted: 10 µM unless noted.
Regarding `CCOC(=O)C(C#N)C1CCCCC1` (stereo not drawn), the growth was 91.1% (inactive).
Under `Cc1nc2nc(N)nc(N)c2nc1C` stands 91.2% (inactive); under `Cc1cc2cc3cc(C)c(N(C)C)cc3[n+](C)c2cc1N(C)C`, 16.4% (inactive); under `O=[N+]([O-])c1cccc(-c2nc3sccn3c2-c2ccnc(NCCCNS(=O)(=O)c3cccc(F)c3)n2)c1`, -13.4% (active).
The same measure for `Cc1ccc(Nc2nc(N)nc(Nc3ccc4ccccc4c3)n2)cc1`: 36.2% (inactive); for `COc1ccc(C(=O)COc2ccc(/C=C3\Oc4ccc(Cl)cc4C3=O)cc2)cc1`: 78.2% (inactive); for `O=C(/C=C/c1ccc(B(O)O)cc1)/C=C/c1ccc(B(O)O)cc1`: 27% (inactive).
The same measure for `CNC(=O)c1cc(Oc2ccc3nc(NC(=O)Nc4ccc(CN5CCOCC5)c(C(F)(F)F)c4)sc3c2)ccn1`: 22.7% (inactive).
In the case of `C=C1C(=O)O[C@H]2[C@H]1CC/C(Cn1cc(Cn3ccc4cc(Cl)ccc43)nn1)=C\CC[C@@]1(C)O[C@@H]21`, the growth was -47.6% (active).
The same measure for `Nc1ccc(N2CCOCC2)cc1`: 88.1% (inactive); for `CCCCCCCCCc1cc(CN2CCCCC2)c(O)c(CN2CCCCC2)c1`: 19.8% (inactive); for `COc1ccc2nc3cc(Cl)ccc3c(N3CCN(c4nccc(Nc5ccccc5)n4)CC3)c2c1`: 23.3% (inactive).
The same measure for `COc1ccc(-c2nn(-c3ccccc3)cc2/C=C/C(=O)OCc2cn(-c3ccc(F)c(Cl)c3)nn2)cc1`: 48.3% (inactive).
Under `COc1ccc(C2CC(=O)Nc3c2c(C)nn3-c2nc3ccccc3[nH]2)cc1` (stereo not drawn) stands 111% (inactive); under `COc1cc(NC(N)=NCC(C)(C)COc2ccc(C(F)(F)F)cc2)cnc1C#N`, 30.3% (inactive).
As for `CSc1nc(NCCO)c(C#N)c(-c2cccc(N)c2)n1`, the growth is 87.8% (inactive).
The same measure for `COc1cccc(/C=C2/C(=O)N(Cc3ccco3)SC2=S)c1OC`: 81.2% (inactive); for `COc1ccc2nc3cc(Cl)ccc3c(N3CCN(c4nccc(Nc5ccc(Cl)cc5)n4)CC3)c2c1`: 32.2% (inactive).
The same measure for `NCc1cn2cc(Cl)sc2n1`: 111% (inactive); for `COc1ccc(/C=C/C(=O)c2ccc(NC(=O)c3cc4cc5ccccc5nc4s3)cc2)cc1OC`: 87.7% (inactive); for `CC(=O)N1CC(Nc2ccc(OC(F)(F)F)cc2)=CC1=O`: 26.2% (inactive).
The same measure for `COc1ccc(/C=N\NC(=O)CN2CCN(c3cc4c(cc3F)c(=O)c(C(=O)N/N=C/c3ccc(OC)cc3)cn4C3CC3)CC2)cc1`: 82.5% (inactive); for `CN(C)c1ccc(/C=C\C2=[N+](C)c3ccccc3C2(C)C)cc1`: 0.627% (active); for `COc1nc2c(cc1S(=O)(=O)c1ccccc1)CCc1c-2cnn1-c1ccc(Cl)cc1`: 83.2% (inactive).
Regarding `CC1=C(NCCN2CCCC2)C(=O)c2c(OCc3ccc(F)c(Cl)c3)cccc2C1=O`, the growth is 62.7% (inactive).
Under `CN1CCN(Cc2ccc(NC(=O)c3cncc(C#Cc4cnc(N)c5cccnc45)c3)cc2C(F)(F)F)CC1` stands 26.2% (inactive).
For the compound `C/C(=C(/c1ccc(O)cc1)c1ccc(OCCN2CCCC2)cc1)c1ccccc1`, the growth was 28.5% (inactive).
Turning to `c1ccc2sc(SCCCn3ccnc3)nc2c1`, the growth was 75.5% (inactive).
Under `COC(=O)C12C3C(=O)N(c4ccc(OC)cc4)C(=O)C3C(c3cn(-c4ccccc4)nc3C)N1[C@H](c1cn(-c3ccccc3)nc1C)[C@@H]1C(=O)N(c3ccc(OC)cc3)C(=O)[C@@H]12` (stereo partly drawn) stands 102% (inactive); under `CCc1ccc(C(c2ccc(CC)cc2)C(Cl)(Cl)CCl)cc1`, 77.6% (inactive).
Under `Cc1ccc(C2CC3c4ccccc4C2C2CCCCN32)cc1` (stereo not drawn) stands 83.6% (inactive).
Consider `CCOC(=O)C(=Cc1ccccc1F)C(=O)OCC`, for which the growth is 67.4% (inactive).
Under `CCN(CC)CCCNc1cc(OC)cc2nc3cc(Cl)ccc3nc12` stands 29.8% (inactive); under `O=C(/C=C/c1cc2ccccc2[nH]c1=O)/C=C/c1cc2ccccc2[nH]c1=O`, 15.2% (inactive); under `Cc1cc(-c2nc3ccccc3s2)ccc1NC(=O)COc1ccc(Cl)cc1`, 18.9% (inactive).
On to `COc1cc(OC)c(/C=C/S(=O)(=O)Cc2cnc(OC)c(N)c2)c(OC)c1`, for which the growth was 15.6% (inactive).
The same measure for `COc1ccc(/C=C2\N=C3Sc4cc(Cl)ccc4C(=O)N3C2=O)cc1`: 92% (inactive); for `O=C([C@@H](COCc1ccccc1)N1C(=O)[C@@H](N2C(=O)OC[C@@H]2c2ccccc2)[C@H]1/C=C/c1ccccc1)N1CCC(CCN2CCCCC2)CC1`: 77.2% (inactive).

These data come from PubChem BioAssay (NCI).
